In the supplement of paper PMC8371130:
Structures can show the parent of a compound that is named as a salt.

Test system: HL-1
Assay: relative cell viability (CellTiter-Glo) vs DMSO control (% of DMSO control); higher = more viable cells
Method in brief: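 HL-1 mouse atrial cardiomyocytes were plated in 384-well plates at 1000 cells per well together with compounds at 40, 200, 1000 or 5000 nM in 0.01% DMSO. One day later, cells went to a hypoxic workstation (1% O2) for 48 h, then were reoxygenated for 24 h in a normal incubator, or stayed in normoxia for the same time. Cell viability was read by CellTiter-Glo luminescence and normalised to vehicle-treated control cells.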

[1] = oxygen condition: hypoxia 48 h (1% O2) + reoxygenation 24 h, 40 nM
[2] = oxygen condition: hypoxia 48 h (1% O2) + reoxygenation 24 h, 200 nM
[3] = oxygen condition: hypoxia 48 h (1% O2) + reoxygenation 24 h, 1000 nM
[4] = oxygen condition: hypoxia 48 h (1% O2) + reoxygenation 24 h, 5000 nM
[5] = oxygen condition: normoxia 72 h, 40 nM
[6] = oxygen condition: normoxia 72 h, 200 nM
[7] = oxygen condition: normoxia 72 h, 1000 nM
[8] = oxygen condition: normoxia 72 h, 5000 nM

Structure (SMILES)	relative cell viability [1]	relative cell viability [2]	relative cell viability [3]	relative cell viability [4]	relative cell viability [5]	relative cell viability [6]	relative cell viability [7]	relative cell viability [8]
CCCc1nc2c(C)cc(-c3nc4ccccc4n3C)cc2n1Cc1ccc(-c2ccccc2C(=O)O)cc1 [Telmisartan]	107	102	105	101	105	104	107	109
CN1C[C@@H]2C[C@H]1CN2c1cc2c(cc1F)c(=O)c(C(=O)O)cn2C1CC1 [Danofloxacin Mesylate]	106	104	111	108	111	101	103	107
Clc1ccc2nsnc2c1NC1=NCCN1 [Tizanidine HCl]	99.5	106	106	108	105	106	98.5	111
O=C(NCCN1CCOCC1)c1ccc(Cl)cc1 [Moclobemide]	113	111	102	120	108	100	119	121
COC(=O)C1=C(C)NC(C)=C(C(=O)OCCN2CCN(C(c3ccccc3)c3ccccc3)CC2)C1c1cccc([N+](=O)[O-])c1 (stereo not given) [Manidipine]	103	103	99.6	105	102	99.2	103	103
O=C(Nc1ccc([N+](=O)[O-])cc1Cl)c1cc(Cl)ccc1O [Niclosamide]	10	3.13	58.1	17.5	8.34	2.9	56.2	7.03
Cc1c(O)c(=O)ccn1C [Deferiprone]	108	102	102	112	100	102	107	111
NC12CC3CC(CC(C3)C1)C2 [Amantadine hydrochloride]	107	110	93.3	32.7	102	101	101	84.9
O=C[C@H](O)[C@@H](O)[C@H](O)CO [Xylose]	106	102	103	111	107	105	112	111
O=C(CCCN1CCC(O)(c2ccc(Cl)cc2)CC1)c1ccc(F)cc1 [Haloperidol]	101	99.4	102	101	92.8	98	100	98.5
COc1ccc2[nH]c([S@@+]([O-])Cc3ncc(C)c(OC)c3C)nc2c1 [Esomeprazole magnesium]	107	113	114	118	104	114	115	119
CC1(C)O[C@@H]2[C@@H](CO[C@@]3(COS(N)(=O)=O)OC(C)(C)O[C@@H]23)O1 [Topiramate]	97.3	91.8	108	100	104	107	98	98.8
CN(C)CCCN1c2ccccc2Sc2ccc(C(F)(F)F)cc21 [Triflupromazine HCl]	98.8	105	102	106	102	99.3	101	106
O=C(O)Cc1ccccc1Nc1c(Cl)cccc1Cl [Diclofenac]	97.6	112	103	109	100	105	105	109
COC(=O)C1=C(C)NC(C)=C(C(=O)OC2CCCN(Cc3ccccc3)C2)C1c1cccc([N+](=O)[O-])c1 (stereo not given) [Benidipine hydrochloride]	104	113	109	25	114	109	102	24
CC(C)[C@H](N)C(=O)OCC(CO)OCn1cnc2c(=O)nc(N)[nH]c21 (stereo not given in full) [valganciclovir hydrochloride]	107	107	107	121	108	110	114	115
CCCCN1CCCCC1C(=O)Nc1c(C)cccc1C (stereo not given) [Bupivacaine hydrochloride]	107	105	102	104	105	105	106	102
NC[C@H](O)c1ccc(O)c(O)c1 [Noradrenaline bitartrate monohydrate]	105	104	104	111	98.9	99.7	113	109
COc1cc(C(=O)NC2CCCNC2)cc(OC)c1OC (stereo not given) [Troxipide]	103	109	106	110	109	110	116	113
O=C1N=C(O)NC1(c1ccccc1)c1ccccc1 [Phenytoin sodium]	96.1	96.2	95.6	111	94.5	101	101	107
